Among the data in PubChem BioAssay (NCI) are growth values, retold here.

About 83,000 compounds went through this panel and 20% of them were active in at least one assay; those are over-represented in the sample as a whole.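 Each cell line was grown in a 96-well plate and treated with one concentration of compound for 48 hours. Values below 10 were considered active.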 Values without a mark were called inactive. Activity calls are given as the source filed them.

This experiment relates to OVCAR-5 ovarian. As to the kind of experiment: NCI-60 one-dose screen, 48 h (100 = growth as untreated, 0 = no growth, -100 = all killed). The settings on record: 10 µM unless noted.
On to `CCN1C(=O)N(CC)C2C1NN=c1s/c(=C\c3cc4ccccc4[nH]3)c(=O)n12` (centres undefined), for which the growth is 33.9%.

Regarding `CCN(CC)CCCNCc1cc(-c2ccccc2)nc2cc(Cl)ccc12`, the growth is 87.5%.

For `CC[C@H](CC[C@@H](C)[C@H]1CC[C@H]2[C@@H]3CC[C@@H]4CC(=O)/C(=C\c5ccncc5)C[C@]4(C)[C@H]3CC[C@]12C)C(C)C`, the growth was 104%.

Consider `CCN(CC)c1ccc(/C=N\NC(=O)c2cccc(Nc3ccnc(C(F)(F)F)c3)c2)c(O)c1`, for which the growth was 48.6%.

For `Cc1cscc(C)c1=S`, the growth was 67.5%.

For the compound `COC(=O)/C=C1/SC(=Nc2cccc(Cl)c2)N(CCc2c[nH]c3ccc(O)cc23)C1=O`, the growth is 58.7%.

Take `O=C(CCCCCCCCC(=O)N/N=C\c1cc(Cl)ccc1O)N/N=C\c1cc(Cl)ccc1O`: the growth was 62%.

Take `COc1ccc(/C=C/C(=O)c2cc3c(N)c(C(=O)Nc4ccc(OC)cc4)sc3nc2C)cc1`: the growth was 42.9%.

As to `CCCCCCOC(=O)CC1=C(C)/C(=C/c2[nH]c(-c3ccc[nH]3)cc2OC)N=C1C`, the growth was -9.61% (active).

Consider `Cc1ccc(O)c(NC(=O)c2ccc(CNc3ccnc(C(F)(F)F)c3)cc2)c1`, for which the growth is 76.9%.

On to `O=C1/C(=C/c2ccc(Br)cc2)COc2ccc(O)c(O)c21`, for which the growth was -59.8% (active).

In the case of `O=C(/C=C/C12c3ccccc3C(c3ccccc31)C1C(=O)NC(=O)C12)c1ccc(F)cc1` (centres undefined), the growth is 28%.

On to `Cc1ccc(C)c2c1C(O)(C#Cc1ccccc1)c1ccccc1C2(O)C#Cc1ccccc1` (centres undefined), for which the growth was 81.3%.

Take `C(/C=C/c1ccccc1)=Nc1ccc(CCc2ccc(N=C/C=C/c3ccccc3)cc2)cc1`: the growth was 93.6%.

With `O=C(Cn1nnc2ccccc21)Nc1ccc(-c2nc3ccccc3s2)cc1`, the growth was 104%.

On to `CCCCCCCC/C=C\CCCCCCCCOc1ccc(CC(=O)NCC[N+](C)(C)C)cc1`, for which the growth is 27.5%.

With `COc1cc(/C=C2\CN(S(=O)(=O)c3ccc(C)cc3)C/C(=C\c3cc(CN4CCCCC4)c(O)c(OC)c3)C2=O)cc(CN2CCCCC2)c1O`, the growth is -86.5% (active).

Take `Cc1ncc(C(=O)Nc2ccc(CN3CCN(C)CC3)c(C(F)(F)F)c2)cc1C#Cc1cnc(N)c2ccncc12`: the growth is -13.6% (active).

Turning to `COc1cc(C2=NN(C(C)=O)C(c3ccc(N(C)C)cc3)C2)cc(OC)c1OC` (centres undefined), the growth is 82.3%.

With `COC1=CC(c2ccc[nH]2)=N/C1=C\c1[nH]c(C)c(CC(=O)OCc2ccccc2)c1C`, the growth is 9.74% (active).

Take `CCOC(=O)CSc1nc2sc3c(c2c(=O)n1-c1ccc([N+](=O)[O-])cc1)CCCCC3`: the growth is 72.2%.

As for `CN(C)c1ccc(C(=NO)c2ccc(N(C)C)cc2)cc1`, the growth was 81.4%.

Turning to `Cc1ccc(C(=O)c2ccc(CC(=O)N/N=C/c3ccc(O)cc3O)n2C)cc1`, the growth is 63.4%.

For `N#C/C(=C\c1ccc(Br)cc1)c1cc2ccccc2[nH]1`, the growth is 93.9%.

Consider `COc1ccc(-c2cn(-c3ccc(Cl)cc3)c(SCC(=O)c3ccc([N+](=O)[O-])cc3)n2)cc1`, for which the growth was 90.5%.

Consider `COc1ccc(Cc2nnc(Nc3nc4ccccc4s3)s2)cc1`, for which the growth was 89.1%.

Turning to `CCOC(=O)c1ccc2c(c1)c1c(C)c3ccncc3c(C)c1n2C`, the growth is -11% (active).

For the compound `Cc1nc2sc(C(=O)Nc3cccc(Cl)c3)c(N)c2cc1C(O)c1ccccc1` (centres undefined), the growth is 41.4%.

With `COc1ccc(C2CC(c3ccc(Nc4nc(Nc5ccc(F)cc5)nc(Nc5ccc(F)cc5)n4)cc3)=NN2C(C)=O)cc1` (centres undefined), the growth was 87.6%.

In the case of `N#Cc1c(NC(=O)c2cccs2)[n+]([O-])c2ccc(Cl)cc2[n+]1[O-]`, the growth is 114%.

With `CC(C)(C)c1cc(C=Nc2cccc(C(F)(F)F)c2)c(O)c(C(C)(C)C)c1`, the growth was 105%.

Consider `N=c1sc(Cc2cc(Cl)ccc2Cl)cn1CC(=O)c1ccccc1`, for which the growth was 47.8%.

In the case of `COc1ccc(Nc2ncc(C(N)=O)c(NCCCNC(=O)C3CCC3)n2)cc1`, the growth is 109%.

Regarding `Cc1nn(-c2ccccc2)c(/N=C/N(C)C)c1/C=C/C(=O)c1ccc(Cl)cc1`, the growth was 81.7%.

Regarding `COc1ccc2cc(-c3ccc(-c4ccc(C(=N)N)s4)s3)ccc2c1`, the growth was -33% (active).

Regarding `O=C1c2cccnc2C(=O)c2c1c(C(=O)OCCCN1CCCCC1)c1ccccn21`, the growth is -19.2% (active).

For `O[C@@H](c1cc(C(F)(F)F)nc2c(C(F)(F)F)cccc12)[C@H]1CCCCN1`, the growth is 77.7%.

With `Cc1[nH]c(/C=C/C(=O)c2ccc(C(F)(F)F)c(F)c2)c(C)c1C(=O)NCC(C)C`, the growth was 101%.

`CCCCCCCCn1ccc2cc(NC(=O)Cn3cc(CN4CCCCCC4)nn3)ccc21`: the growth is 35.6%.
